Results taken from the supplement of paper PMC13380429.

Test system: Vero E6 infected with SARS-CoV-2
Assay: inhibition of SARS-CoV-2 cytopathic effect; higher = more antiviral protection, active = above 15
Details: 48 h

Measured: inhibition of SARS-CoV-2 cytopathic effect

CC(C)C[C@H](NC(=O)OCc1ccccc1)C(=O)N[C@@H](C[C@@H]1CCNC1=O)C(O)S(=O)(=O)O (stereo not given in full) [GC376 sodium]
inactive: 1 nM 0.45% | 8.33 nM -0.81% | 100 nM 0.28% | 833.33 nM -0.83%
active: 10000 nM 70.6%

CSc1ccc(C(=O)c2[nH]c(=O)[nH]c2C)cc1 [enoximone]
inactive: 1 nM -4.27% | 8.33 nM -5.05% | 100 nM -6.45% | 833.33 nM -4.44% | 10000 nM -2.39%

CNC(=O)Nc1ccc(-c2nc(N3CC4CCC(C3)O4)c3cnn(C4CCC5(CC4)OCCO5)c3n2)cc1
inactive: 1 nM -1.21% | 8.33 nM 1.24% | 100 nM 0.34% | 833.33 nM -0.87% | 10000 nM 9.1%

CCOC(=O)[C@H](CCc1ccccc1)N[C@@H](C)C(=O)N(CC(=O)O)C1Cc2ccccc2C1 [delapril]
inactive: 1 nM -1.82% | 8.33 nM 0.71% | 100 nM 2.57% | 833.33 nM 2.28% | 10000 nM -1.55%

OC[C@H]1O[C@@H](OCCc2ccc(O)cc2)[C@H](O)[C@@H](O)[C@@H]1O [salidroside]
inactive: 1 nM -0.77% | 8.33 nM 0.23% | 100 nM -0.6% | 833.33 nM 0.45% | 10000 nM -0.54%

COC(=O)[C@H](Cc1ccccc1)NC(=O)[C@@H](N)CC(=O)O [aspartame]
inactive: 1 nM -0.23% | 8.33 nM -0.6% | 100 nM 0.53% | 833.33 nM -1.78% | 10000 nM 0.85%

CN1CCC[C@@H](CC2c3ccccc3Sc3ccccc32)C1 (racemic) [metixene]
inactive: 1 nM -0.25% | 8.33 nM 1.09% | 100 nM 1.62% | 833.33 nM -0.01%
active: 10000 nM 42.2%

COc1ccc(CCN(C)CCc2ccc(OC)c(OC)c2)cc1OC
inactive: 1 nM 0.34% | 8.33 nM 3.91% | 100 nM 0.58% | 833.33 nM 4.35% | 10000 nM 3.64%

CN(C)C(=O)Nc1cccc(-c2ccc(N(C)C)cc2)c1 [atglistatin]
inactive: 1 nM -1.57% | 8.33 nM -1.64% | 100 nM 1.22% | 833.33 nM 0.77% | 10000 nM 1.31%

O=c1c2ccccc2[se]n1-c1ccccc1 [ebselen]
inactive: 1 nM 0.19% | 8.33 nM 3.3% | 100 nM 2.73% | 833.33 nM 3.17% | 10000 nM -3.01%

COc1cc2c(cc1OC(C)C)[C@H](c1ccc(Cl)cc1)N(c1ccc(N(C)C[C@H]3CC[C@H](N4CCN(C)C(=O)C4)CC3)cc1)C(=O)C2
inactive: 1 nM -0.21% | 8.33 nM 1.25% | 100 nM 2.45% | 833.33 nM 2.4% | 10000 nM 2.39%

CC1COc2c(N3CCN(C)CC3)c(F)cc3c(=O)c(C(=O)O)cn1c23 (stereo not given) [ofloxacin]
inactive: 1 nM 1.97% | 8.33 nM 0.365% | 100 nM 0.065% | 833.33 nM -0.975% | 10000 nM 1.25%

CCCCOc1cc(C(=O)OCCN(CC)CC)ccc1N [oxybuprocaine]
inactive: 1 nM 0.54% | 8.33 nM 0.93% | 100 nM 5.2% | 833.33 nM 3.06% | 10000 nM -0.68%

CC(C(=O)O)c1ccc2c(c1)[nH]c1ccc(Cl)cc12 (stereo not given) [carprofen]
inactive: 1 nM 4.44% | 8.33 nM 2.85% | 100 nM -6.45% | 833.33 nM 4.46% | 10000 nM 3.76%

C[N+](C)(C)CC#CCN1CCCC1=O [oxotremorine-M]
inactive: 1 nM -3.6% | 8.33 nM -0.15% | 100 nM 2.23% | 833.33 nM -2.21% | 10000 nM 0.38%

CNC(=O)c1ccccc1Sc1ccc2c(/C=C/c3ccccn3)n[nH]c2c1 [axitinib]
inactive: 1 nM -0.21% | 8.33 nM -0.79% | 100 nM 0.55% | 833.33 nM 2.32% | 10000 nM 0.23%

CCNC(=O)Nc1ccc(-c2nc3c(c(N4CCOC[C@@H]4C)n2)CCN(C2COC2)C3)cc1
inactive: 1 nM 0.65% | 8.33 nM -0.06% | 100 nM -0.8% | 833.33 nM 0.29% | 10000 nM -0.84%

C=CC(=O)Nc1cccc(Nc2nc(Nc3ccc(OCCOC)cc3)ncc2F)c1
inactive: 1 nM -0.6% | 8.33 nM 2.81% | 100 nM 0.54% | 833.33 nM -6.55% | 10000 nM -11.3%

O=C(O)C[CH2][Ge](=[O])[O][Ge](=[O])[CH2]CC(=O)O [propagermanium]
inactive: 1 nM -0.42% | 8.33 nM 1.44% | 100 nM 3.85% | 833.33 nM -0.73% | 10000 nM -2.33%

O=C(O)CSCC(=O)NC1CCSC1=O (stereo not given) [erdosteine]
inactive: 1 nM 1.03% | 8.33 nM 2.17% | 100 nM 1.67% | 833.33 nM -2.61% | 10000 nM 1.6%
